Reference: PubChem BioAssay AID540303 (National Center for Advancing Translational Sciences (NCATS), 2011)
Out of some 330,000 compounds screened, about 1,000 (0.3%) were called active. Inconclusive results (about 3%) are left out. Calls follow the shape of the dose curve; as a rule, active = well fitted inhibition curve with a large enough effect; inconclusive = small, poorly fitted or top-dose-only effect; inactive = no such curve, though single readings can be large or run the other way; tested in mouse RAW 264.7 cells. What follows is part of a selection rich in actives, with near analogues and random picks from the rest.

Assay: qHTS for Inhibitors of Cell Surface uPA Generation; also: nearly all actives have a fitted effect of over 55% in size
Conditions: cell surface uPA generation assay; series mostly up to 38.3 µM; activity change, negative = inhibition: at the top concentration
From the text: The overall objective of this project is to perform a quantitative high throughput screen (qHTS) to identify novel compounds that inhibit the generation of cell surface urokinase activity. The urokinase plasminogen activator (uPA) is one of the two primary endogenous systems that mediate plasminogen activation into plasmin. Members of this system, including uPA and its receptor (uPAR), are overexpressed in several malignant tumors. This system plays a major role in adhesion, migration, invasion and metastasis of cancer cells. Small molecule inhibitors of the uPA system will serve as probes to understand the molecular mechanisms of the uPA cascade and better understanding the microenvironmental circumstances that facilitate the activation of plasminogen by uPA, and finally may provide novel candidate agents for anticancer drug therapy.
[…] […] Upon inhibition of the uPA activation cascade, the subsequent cell surface uPA activity-dependent translocation of LF into the cytoplasm is inhibited. ATP-Lite is used to measure intracellular ATP concentrations, which remain increased if LF entry into the cytoplasm is inhibited. This validation assay was performed using a small set of validation compounds.
NIH Chemical Genomics Center [NCGC]
NIH Molecular Libraries Probe Centers Network [MLPCN]
Assay Submitter (PI): Thomas Bugge, National Institute of Dental and Craniofacial Research, NIH
Cultured RAW 264.7 were dispensed into 1536-well clear bottom, white walled tissue culture plates at a density of 4000 cells/well and were incubated overnight (12-16 h) at 37 C in a 5% CO2 incubator. Serially diluted compounds in 23 nl DMSO were added to cells. […] Compound and reagent-treated plates were incubated for 24 h at 37 C in a 5% CO2 incubator. Perkin Elmer ATPlitetrade mark 1 step (3 ul) was then added to each well. Luminescence was detected using a Perkin Elmer ViewLuxtrade mark plate reader.
1.Dispensing RAW 264.7 cells into 1536-well, white walled tissue culture plates at a density of 4000 cells/well (4 uL).
2.Incubation at 37 C in a 5% CO2 incubator overnight.
3.Serially diluting compounds (1:5 serial dilution; 0.0024 uM to […] final concentration) in 23 nl DMSO.
5.Incubating the compound and reagent-treated plates for 24 hours at 37 C in a 5% CO2 incubator.
6.Adding ATP-Lite (3 ul).
7.Reading plates by ViewLux with an exposure length of 5 seconds.
% is scaled to controls: 0 for no effect and ±100 for the full control effect; potency is read from the fitted curve at half-maximal effect.

Potency, active:
COc1ccc(C(=O)c2c3ccc([N+](=O)[O-])cc3[n+]([O-])n2CCCN)cc1 0.794 µM
O=C(NCc1ccc2c(c1)OCO2)c1cc([N+](=O)[O-])ccc1N1CCOCC1 2.82 µM
O=C(CCC(=O)N1CCN(S(=O)(=O)c2ccc(Cl)cc2)CC1)NCc1cccc(C(F)(F)F)c1 12.6 µM
OCCCNc1nccc(-c2cc(Nc3cccc(Cl)c3)ncn2)n1 1.58 µM
Cc1ccc2nc(-c3ccc(Br)cc3)cn2c1 2.82 µM
Oc1c(CN2CCCC2)cc(COCc2ccccc2)c2cccnc12 4.47 µM
C[C@@H](NC(=O)[C@@H]1Cc2ccccc2CN1)C(=O)NC1CCCC1 7.08 µM
CCN1/C(=C\c2ccc3ccccc3[n+]2CC)Sc2cc(C)ccc21 3.55 µM
COc1cc(/C=C2\Oc3ccc(C#Cc4ccc(O)cc4)cc3C2=O)cc(OC)c1 4.47 µM
Clc1ccc(-c2cc(-c3ccccn3)on2)c(Cl)c1 0.891 µM
COc1ccc(CC2c3cc(OC)c(OC)cc3CC[N+]2(C)CCC(=O)OCCCCCOC(=O)CC[N+]2(C)CCc3cc(OC)c(OC)cc3C2Cc2ccc(OC)c(OC)c2)cc1OC (stereo not given) 10 µM

Activity change, negative = inhibition, inactive:
COc1ccc2c(c1)C(=O)CC(c1ccccc1)O2 (stereo not given) -5.17%
CCCN(CCC)S(=O)(=O)c1cc2c(cc1Br)CCN2C(=O)CC 6.75%
O=S1(=O)CSCS(=O)(=O)C1 2.84%
O=C1CC(N2CCN(C(c3ccccc3)c3ccccc3)CC2)C(=O)N1 (stereo not given) -0.34%
O=C(Cn1cnc2c(OCc3ccccc3)ncnc21)NCc1nc2ccccc2[nH]1 20.3%
COc1ccccc1N1CCN(C(=O)c2ccc(Cl)c(S(=O)(=O)N3CCCC3)c2)CC1 -0.654%
O=C1C[C@@H]2c3c(cccc3CN1Cc1ccccc1)C[C@@H](O)[C@H]2O 4.62%
COc1cc(C)cc(CN2CCC(Cc3ccccc3)CC2)c1O -15.2%
CC(C)(C)OC(=O)NNc1c2ccccc2nc2ccccc12 -8.44%
O=C(N/N=C/c1ccccn1)c1ccc(S(=O)(=O)N2CCCCCC2)cc1 5.59%
CCc1nc(Nc2ccc(NC(C)=O)cc2)c2oc3ccccc3c2n1 8.93%
NN=C(NN=Cc1ccccc1)c1ccccc1 -1.74%
CN(C(=O)c1cccc(NC(=O)Cc2cccc(NC(=O)C3CCCN(C(=O)C4CC4)C3)c2)c1)C1CCC1 (stereo not given) 14.2%
Cc1[nH]c2ccc(C(=O)N3CCN(C)CC3)cc2c1C -8.89%
CCCC(O)(c1ccccc1)C(c1ccccc1)c1ccccn1 (stereo not given) 0.751%
CC(=O)OCC(=O)C1(O)CCC2C3CC(C)C4=CC(=O)CCC4(C)C3C(O)CC21C (stereo not given) -5.75%
CC(=O)Nc1ccc(C(=O)Nc2cc(S(=O)(=O)N3CCOCC3)ccc2N2CCOCC2)cc1 -3.85%
CC1=CC(=NNS(=O)(=O)c2ccc([N+](=O)[O-])cc2)CC(C)(C)C1 -2.04%
CC1CN(Cc2ccccc2)C(=S)NC1=O (stereo not given) 1.89%
CCCCC(=O)NC(c1ccc(OC)c(OC)c1)c1ccc2cccnc2c1O (stereo not given) -13.8%
CC(C)OC(=O)c1ccc(NCc2cc(O)ccc2O)cc1Cl 4.35%
O=C(NCCc1ccccc1)c1cccc(NC(=O)c2ccccc2)c1 1.44%
Cc1ccccc1-c1ccc(Nc2ccc(C(=O)N3CCOCC3)cc2)nn1 -5.32%
CC(C)(C)S(=O)(=O)N1Cc2cc(CO)cc(CCO)c2[C@H]1CCO 2.5%
CCc1c(Nc2ccccc2Cl)nc(N)[nH]c1=O -10.9%
Cc1ccc(-c2cn3cc(C)ccc3n2)cc1 -13%
c1ccc2c(c1)OC1OC2Oc2ccccc21 12.3%
O=C(NCc1cccc(C(F)(F)F)c1)c1cccc(S(=O)(=O)N2CCN(Cc3ccccc3)CC2)c1 1.34%
CCCNC(=O)c1onc(CSc2ccc(F)cc2)c1C(=O)NC(C)C 9.02%
CCCCCCCCNS(=O)(=O)CCNC1CCCCC1 6.43%
CC(=O)OC1CCC2(C)C(=CCC3C4CC(=O)N(O)C(=O)C4(C)CCC32)C1 (stereo not given) -4.19%
Cc1cn(C2CC(O)C(CO)O2)c(=O)n(CCCc2ccccc2)c1=O (stereo not given) -2.05%
COc1cccc(CNC(=O)c2nnn(CC(=O)Nc3cc(C)ccc3C)c2N)c1 -1.4%
COC(=O)CNC(=O)c1cc(-c2ccncc2)nc2ccccc12 -0.0987%
COc1ccc(NC(=S)NC2CCS(=O)(=O)C2)cc1 (stereo not given) 13.3%
COc1cccc(CNC(=O)c2nnn(CC(=O)Nc3cc(Cl)ccc3C)c2N)c1 -7.07%
Cc1ccc(S(=O)(=O)CCC(=O)OCC(=O)N(C)Cc2ccccc2)cc1 4.47%
COc1ccc(C(=O)NC2=NCCS2)c(OC)c1 -9.96%
Cc1ccc(C(=O)N2CCN(C(=O)N3CCOCC3)CC2)cc1 1.5%
Cc1ccsc1/C=N/Nc1ccc(Cl)nn1 11.8%
O=C(O)c1ccc(Cn2cnc3c(=S)nc[nH]c32)cc1 -3.45%
O=C(Cc1ccc(Cl)cc1)NC1CCS(=O)(=O)C1 (stereo not given) 0.7%
Cc1cc(C)c([N+](=O)[O-])cc1-c1ccc(/C=N/NC(=O)c2nonc2N)o1 2.06%
COc1cc(/C=C/c2ccc(/C=C/c3cc(OC)c(OC)c(OC)c3)cc2)cc(OC)c1OC 5.42%
